This is part of a sample that, as a whole, favours compounds with a hit. Of some 83,000 tested, about 20% had one in any assay.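 Method: cells in 96-well plates; compound added at one concentration; 48 h incubation; percent growth measured; values under 10 scored active.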 A number with no mark means an inactive call. Calls of active or inactive are those of the source.

Common to all, as to experiment: NCI-60 one-dose screen, 48 h (100 = growth as untreated, 0 = no growth, -100 = all killed)
Details in all cases: 10 µM unless noted

Assay [1] concerns SK-MEL-2 melanoma.
The subject of assay [2] is EKVX NSCLC.
Assay [3] relates to SN12C renal.
Assay [4] has as its system UO-31 renal.
Assay [5] has as its system TK-10 renal.
Assay [6] has as its system ACHN renal.
In assay [7] the test system is A498 renal.
Assay [8] has as its system CCRF-CEM leukemia.
For assay [9], the system named is MOLT-4 leukemia.
Assay [10] relates to SR leukemia.

Turning to `CCCCC1=c2c([nH]c3ccc(OC)cc23)=NC2C=CC=NC12` (stereo not given), the growth in assay [1] is 110%; in [2] it was 84.3%; in [3], 88.5%; in assay [4] it was 75%; in [5], 115%; in assay [6], 91.2%. The growth in assay [7] is 94.9%; in assay [8], 91.5%; in [9] it was 69.5%; in [10], 45%.

With `COc1ccc2cc(/C=C3\N=C(c4cc(OC)c(OC)c(OC)c4)OC3=O)c(OC)nc2c1`, the growth in assay [1] was 106%; in assay [2] it was 103%; in [3], 94.2%; in assay [4], 95.8%; in assay [5] it was 106%; in assay [6] it was 101%. Also, the growth in assay [7] is 99.5%; in assay [8] it was 111%; in assay [9] it was 94.8%; in assay [10] it was 95.8%.

Take `C=CCn1c(CN2CCN(c3cc4c(cc3F)c(=O)c(C(=O)O)cn4C3CC3)CC2)n[nH]c1=S`: the growth in assay [1] is 104%; in assay [2] it was 101%; in assay [3], 104%; in assay [4], 83.7%; in [5], 88.9%; in [6], 102%. In addition, the growth in [7] is 98.2%; in assay [8], 90.1%; in [9] it was 94.2%; in assay [10] it was 99.1%.

Consider `C=C(C)[C@@H]1CC[C@]2(C(=O)OCCOCCOCC[P+](c3ccccc3)(c3ccccc3)c3ccccc3)CC[C@]3(C)[C@H](CC[C@@H]4[C@@]5(C)CC[C@H](OC(C)=O)C(C)(C)[C@@H]5CC[C@]43C)[C@@H]12`, for which the growth in [1] is -75.6% (active); in assay [2], -74.8% (active); in [3], -89.9% (active); in assay [4], -95.1% (active); in assay [5] it was -87.1% (active); in [6] it was -96.7% (active). The growth is -94% (active) in assay [7], -41% (active) in [8], -77.9% (active) in assay [9] and -49.2% (active) in [10].

Regarding `CN(C)CSc1nc2ccccc2s1`, the growth is 101% in assay [1]; 87.6% in assay [2]; 101% in assay [3]; 71.8% in [4]; 119% in [5]; 92.6% in assay [6]. In addition, the growth is 111% in assay [7], 83.5% in [8], 99.7% in assay [9] and 94.1% in assay [10].

As for `C1=CC2=CC=C3C=CC=C4C(c5nc6c7ccccc7c7ccccc7c6[nH]5)=CC(=C1)C2C34` (stereo not given), the growth in assay [1] was 123%; in assay [2], 93.5%; in [3], 94.6%; in assay [4] it was 62.8%; in assay [5] it was 127%; in assay [6], 89.6%. For the same compound, the growth was 63.7% in assay [7], 89.7% in assay [8], 73.3% in [9] and 76.3% in assay [10].

For the compound `Cc1cc(C)cc(Nc2nccc(-c3c(-c4ccc(F)cc4)ncn3C3CCNCC3)n2)c1`, the growth in assay [1] was 21.4%; in assay [2], 27.4%; in assay [3] it was 16.5%; in [4] it was -28.6% (active); in assay [5] it was 17.8%; in assay [6], 4.78% (active). Further, the growth in assay [7] is 53.2%; in assay [8], -12.6% (active); in assay [9], -14.2% (active); in [10], -31% (active).

On to `COc1ccc(/C=C/C(=O)C(CC2CCC2)C(=O)/C=C/c2ccc(OC)c(OC)c2)cc1OC`, for which the growth is -16.7% (active) in assay [1]; -0.196% (active) in assay [2]; -20.7% (active) in assay [3]; -98.1% (active) in assay [4]; -32.8% (active) in assay [5]; -77.2% (active) in [6]. For the same compound, the growth in assay [7] is -34.5% (active); in [8], 8.4% (active); in assay [9] it was 4.1% (active); in assay [10], -17% (active).

For `COc1cc(C2=NN(C(C)=O)C(c3cccc(Nc4ccnc5cc(C(F)(F)F)ccc45)c3)C2)cc(OC)c1OC` (stereo not given), the growth in [1] was 81.4%; in assay [2], 52.2%; in assay [3] it was 64.3%; in assay [4], 35.8%; in assay [5], 58.3%; in assay [6], 58.5%. Moreover, the growth was 60.3% in [7], 44% in assay [8], 22.3% in assay [9] and 29% in [10].

With `C=C1C(=O)O[C@H]2[C@H]1CC/C(COC(=O)CCC(=O)OC/C1=C/CC[C@@]3(C)O[C@H]3[C@H]3OC(=O)C(=C)[C@@H]3CC1)=C\CC[C@@]1(C)O[C@@H]21`, the growth in assay [1] was 60.8%; in [2] it was 44.5%; in [3], 5.32% (active); in assay [4] it was 0.355% (active); in [5], 25%; in assay [6] it was -21.8% (active). Besides, the growth in assay [7] is 114%; in [8] it was -8.57% (active); in assay [9], 1.24% (active); in [10] it was 0.484% (active).

With `COC(=O)/C=C1\SC(=Nc2cccc(Cl)c2)N(CCc2c[nH]c3ccccc23)C1=O`, the growth in assay [1] is 40.6%; in assay [2], 71.9%; in assay [3], 44.5%; in assay [4], 58.5%; in assay [5], 73.4%; in [6], 63.9%. Further, the growth is 61.5% in assay [7], 5.03% (active) in assay [8], -17.6% (active) in [9] and -7.91% (active) in assay [10].

On to `CC(=O)Oc1ccc(O)cc1`, for which the growth in assay [1] is 87.2%; in assay [2], 103%; in assay [3], 99.9%; in assay [4], 91.2%; in assay [5] it was 112%; in assay [6] it was 97.8%. Moreover, the growth in [7] was 100%; in assay [8], 64.3%; in assay [9] it was 4.64% (active); in assay [10], 87.7%.

As to `O=C1CS/C(=N/c2nnc(-c3ccc(O)cc3)s2)N1`, the growth in assay [1] was 108%; in [2], 92.7%; in assay [3] it was 101%; in [4], 93.5%; in assay [5] it was 115%; in [6] it was 103%. In addition, the growth was 108% in assay [7], 97% in [8], 80.5% in assay [9] and 93.1% in assay [10].

For `COC(=O)/C=C1\SC(=Nc2ccc(C(F)(F)F)cc2)N(CCc2c[nH]c3ccccc23)C1=O`, the growth in [1] was -54.1% (active); in [2] it was -6.54% (active); in assay [3] it was -65.1% (active); in assay [4], -100% (active); in assay [5] it was -33.7% (active); in assay [6], -100% (active). Also, the growth in assay [7] is -48.5% (active); in [8] it was 3.88% (active); in assay [9] it was -11.4% (active); in assay [10], -13.7% (active).

For the compound `Cc1cnc(-c2ccc(-c3ccc(NC(=O)Nc4c(F)cc(F)cc4F)cc3F)c3c2C(=O)NC3)[nH]1`, the growth in assay [1] was 58.1%; in assay [2], 52%; in assay [3] it was 3.34% (active); in [4], 50.3%; in [5] it was 83.6%; in assay [6] it was 50.4%. Moreover, the growth was 22.4% in assay [7], 23.9% in assay [8], 18.3% in [9] and -3.54% (active) in assay [10].

`COc1ccccc1C(=O)/C=C/c1cc2cccc(OC)c2[nH]c1=O`: the growth in [1] was 20%; in [2] it was 7.34% (active); in assay [3], -0.142% (active); in [4], -48.6% (active); in [5] it was 3.12% (active); in assay [6], 4% (active). Further, the growth in assay [7] was -15% (active); in assay [8], -4.86% (active); in assay [9], 7.38% (active); in assay [10], -1.87% (active).

With `O=C(Nc1ccc2ncnc(Nc3ccc(F)c(Cl)c3)c2c1)c1ccccc1`, the growth in assay [1] is 87.5%; in assay [2], 61.2%; in [3] it was 71.2%; in [4], 63.3%; in assay [5], 36.8%; in assay [6] it was 37%. Further, the growth in assay [7] was 67.6%; in [8] it was 98.6%; in [9], 63.4%; in assay [10], 66.7%.

With `O=C(O)CCNC1CCCCC1`, the growth in assay [1] is -21.2% (active); in assay [2], 115%; in assay [3], 88.3%; in assay [4], 83.4%; in assay [5] it was 118%; in assay [6], 103%. For the same compound, the growth is 94.6% in assay [7], 102% in assay [8], 103% in assay [9] and 105% in assay [10].

Regarding `COc1ccc(NC(=O)c2sc3nc(C)c(C(C)=O)cc3c2N)cc1`, the growth in assay [1] is 98.5%; in [2] it was 97.2%; in assay [3], 101%; in assay [4] it was 105%; in [5], 75.2%; in assay [6] it was 95.3%. The growth in assay [7] is 71.1%; in assay [8] it was 92.2%; in [9], 84.9%; in assay [10], 84.3%.

Turning to `COc1ccc2c(c1)Oc1nc(N)c(C#N)c(N)c1C2Sc1ccc(O)cc1` (stereo not given), the growth in [1] is 87.5%; in assay [2] it was 77.7%; in [3] it was 89.4%; in assay [4], 68.3%; in [5], 98.5%; in assay [6] it was 94.2%. For the same compound, the growth was 91.4% in [7], 16.5% in assay [8], 34.7% in [9] and 13.7% in assay [10].

For the compound `c1ccc(Sc2ncccn2)nc1`, the growth in assay [1] was 107%; in [2] it was 106%; in assay [3] it was 106%; in [4], 87.9%; in assay [5], 109%; in [6], 98.2%. In addition, the growth in [7] is 92.9%; in assay [8] it was 104%; in assay [9], 98.4%; in assay [10], 95.5%.

For the compound `CN(C)C(CNc1oc(-c2cccc3ccccc23)nc1C#N)c1ccco1` (stereo not given), the growth is 95.9% in [1]; 85.1% in [2]; 103% in assay [3]; 87.7% in assay [4]; 109% in [5]; 90.6% in assay [6]. The growth is 107% in assay [7], 79.5% in assay [8], 70.5% in [9] and 69.5% in [10].

Values taken from PubChem BioAssay (NCI).
